# Assay results from PubChem BioAssay (NCI).
# This is part of a sample that, as a whole, favours compounds with a hit. Of some 79,000 tested, about 15% had one in any assay. Unmarked numbers belong to inactive results. Calls of active or inactive are those of the source. Cut-off read from the data, not from the text of the source: active = growth inhibition above about 70%; inactive = the rest. Where a SMILES comes first, the peptide text is derived from it. The star is where a group is joined. Boc = CC(C)(C)OC(=O)*; OBn = c1ccc(CO*)cc1; Bn = c1ccc(C*)cc1
# What was measured:
# [1] = NCI Yeast Anticancer Drug Screen. Data for the rad50 strain (AID 155);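 note: 0% = growth of vehicle-only cultures of the same strain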; conditions: S. cerevisiae rad50 strain growth inhibition, stronger effect = higher value
# Outline: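 Relative growth inhibition (compound vs vehicle) was measured in yeast with a defined repair-gene alteration.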
# [2] = NCI Yeast Anticancer Drug Screen. Data for the mec2-1 strain (AID 157); conditions: S. cerevisiae mec2-1 strain, stronger effect = higher value
# Outline: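 Vehicle-treated cultures served as reference for growth inhibition of compound-exposed mec2-1 yeast.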
# [3] = NCI Yeast Anticancer Drug Screen. Data for the sgs1 mgt1 strain (AID 161);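 note: 0% = growth of cultures given vehicle only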; conditions: S. cerevisiae sgs1 mgt1 strain, stronger effect = higher value
# Outline: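 Mutant yeast exposed to compound; growth scored against vehicle-only wells.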
# [4] = NCI Yeast Anticancer Drug Screen. Data for the cln2 rad14 strain (AID 165);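 note: 0% = growth equal to vehicle treated cultures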; conditions: S. cerevisiae cln2 rad14 strain, stronger effect = higher value
# Outline: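 Each compound was tested on cln2 rad14 yeast. Inhibition of growth was calculated against vehicle-exposed controls.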
# [5] = NCI Yeast Anticancer Drug Screen. Data for the bub3 strain (AID 167); conditions: S. cerevisiae bub3 mutant strain, stronger effect = higher value
# Outline: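 Screening used yeast with an engineered genetic alteration affecting cell cycle control. Compound-exposed cultures were compared with vehicle cultures, and reduced growth was taken as inhibition.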
# [6] = NCI Yeast Anticancer Drug Screen. Data for the mlh1 rad18 strain (AID 175); conditions: S. cerevisiae mlh1 rad18 strain growth inhibition, stronger effect = higher value
# Outline: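 Vehicle-treated cultures served as the reference for growth inhibition in a yeast strain carrying DNA damage repair alterations exposed to each compound.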
# [7] = at 5.0 µM (retest, dose inferred, filed as 0.5)
# [8] = at 50.0 µM (retest, dose inferred, filed as 5.0)
SMILES,"growth inhibition [1, 7]","growth inhibition [1, 8]",growth inhibition ([1]; at 50.0 µM),"growth inhibition [2, 7]","growth inhibition [2, 8]",growth inhibition ([2]; at 50.0 µM),"growth inhibition [3, 7]","growth inhibition [3, 8]",growth inhibition ([3]; at 50.0 µM),"growth inhibition [4, 7]","growth inhibition [4, 8]",growth inhibition ([4]; at 50.0 µM),"growth inhibition [5, 7]","growth inhibition [5, 8]",growth inhibition ([5]; at 50.0 µM),"growth inhibition [6, 7]","growth inhibition [6, 8]",growth inhibition ([6]; at 50.0 µM)
CCCCCC(=O)/C=C/c1ccc(C)cc1,-155%,-162%,82.6% (active),-47%,-59%,56.9%,-60%,-65%,83% (active),-59%,-80%,75% (active),-59%,-57%,61.8%,-123%,-131%,81.7% (active)
CC(C)CC(NC(=O)C(Cc1ccccc1)NC(=O)C(COCc1ccccc1)NC(=O)OC(C)(C)C)C(=O)OCc1ccccc1 (stereo not drawn) (Boc-Ser(Bn)-Phe-Leu-OBn; configuration not given here),16%,13%,16.8%,22%,15%,2.6%,-15%,-29%,17.2%,-3%,7%,16.2%,-4%,-7%,25.4%,26%,15%,24.3%
O=C(CN(Cc1ccccc1)Cc1ccccc1)c1ccccc1,-2%,31%,19.6%,1%,34%,-1.8%,-2%,33%,16.9%,3%,45%,1.75%,4%,89% (active),79.7% (active),-1%,57%,15.4%
N#CSCc1ccc(CSC#N)c(Cl)c1,10%,93% (active),59.7%,0%,91% (active),40.4%,18%,91% (active),41%,4%,88% (active),60.8%,11%,98% (active),39.1%,4%,96% (active),93.3% (active)
N#Cc1ccc([N+](=O)[O-])o1,11%,97% (active),96.2% (active),1%,98% (active),99% (active),9%,93% (active),96.2% (active),8%,59%,62.8%,7%,92% (active),97.7% (active),15%,99% (active),97.9% (active)
CN(C)CCOc1ccc2c(c1)C(=O)/C(=C\c1ncc([N+](=O)[O-])n1C)C2,31%,73% (active),54.1%,21%,89% (active),80.3% (active),21%,67%,77.4% (active),22%,46%,59%,21%,95% (active),34.8%,50%,78% (active),80.8% (active)
CCC(c1ccc(O)cc1)C(CC)c1ccc(O)c(O)c1 (configuration not stated),16%,98% (active),99.6% (active),12%,99% (active),99.5% (active),13%,99% (active),99.5% (active),-2%,99% (active),99.4% (active),10%,98% (active),99.5% (active),12%,97% (active),99.5% (active)
Cc1ccc(NS(=O)(=O)c2ccc(C)cc2)cc1,-7%,92% (active),37.6%,-8%,92% (active),14.1%,-11%,92% (active),26.8%,-6%,68%,22.4%,-6%,90% (active),28.6%,-4%,86% (active),47.1%
C[C@]12CC[C@H](O)C[C@@H]1CC[C@@H]1[C@@H]2C(=O)C[C@]2(C)C3=CC(=O)O[C@H]3C[C@@H]12,40%,97% (active),98.2% (active),27%,98% (active),91% (active),32%,98% (active),94% (active),-3%,94% (active),57.6%,11%,97% (active),92.6% (active),34%,98% (active),96.8% (active)
O=C(Nc1cccc(Br)c1)Oc1ccc(Cl)c2cccnc12,38%,98% (active),89% (active),4%,99% (active),91.1% (active),7%,99% (active),91.7% (active),4%,97% (active),89% (active),-7%,98% (active),89.9% (active),16%,98% (active),90.8% (active)
CC(=O)OC1(C)C(=C(Cl)Cl)C2c3ccccc3C1c1ccccc12 (configuration not stated),0%,91% (active),92.7% (active),19%,88% (active),82.2% (active),2%,92% (active),94.3% (active),7%,89% (active),64.4%,-4%,93% (active),93.2% (active),10%,91% (active),93.8% (active)
Cc1c(C2CC(=O)NC2=O)c2ccccc2n1C (configuration not stated),3%,3%,6.55%,-1%,0%,6.25%,-1%,-1%,-13.8%,-4%,-5%,69%,4%,3%,-20.6%,2%,3%,7.8%
Cc1cc(C(C)(CC(C)C)c2ccc(O)c(C)c2)ccc1O,99% (active),99% (active),91.1% (active),98% (active),99% (active),93% (active),97% (active),98% (active),93.2% (active),68%,98% (active),92.5% (active),98% (active),97% (active),91.4% (active),100% (active),100% (active),91.3% (active)
CCOC(=O)CCc1ccc(OC)c(OC)c1,1%,-2%,-9.55%,16%,-4%,23%,0%,-2%,22.9%,3%,-8%,38.7%,-2%,19%,17.4%,2%,-1%,-5.15%
CN(C)c1ccc(N=Nc2cccc3ccccc23)cc1,8%,75% (active),34%,3%,89% (active),0.15%,10%,85% (active),4.3%,1%,51%,50.2%,-5%,88% (active),-5.65%,-6%,42%,12.5%
Brc1cc2ccccc2c2ccccc12,11%,91% (active),75.1% (active),-7%,54%,65.2%,7%,89% (active),59.8%,11%,28%,-16.1%,23%,81% (active),55.3%,41%,91% (active),40.8%
N#CSCC(=O)c1ccc(Cl)cc1,43%,61%,89.5% (active),60%,63%,91% (active),92% (active),98% (active),92.5% (active),83% (active),98% (active),89.5% (active),93% (active),99% (active),89.5% (active),36%,56%,89.5% (active)
CC(CN(CC(=O)O)CC(=O)O)N(CC(=O)O)CC(=O)O.[Cl][Pd][Cl] (configuration not stated),27%,89% (active),88.3% (active),7%,87% (active),91.5% (active),40%,92% (active),82% (active),14%,81% (active),57.2%,22%,91% (active),86.4% (active),30%,83% (active),90.7% (active)
CCCN(CCC)C(=S)N/N=C(/C)c1ccccc1O,-8%,98% (active),77.8% (active),-29%,98% (active),85.7% (active),-29%,97% (active),87.2% (active),-26%,97% (active),86.8% (active),-58%,98% (active),89% (active),-23%,98% (active),90.8% (active)
